Source: PubChem BioAssay (NCATS)
Records with an inconclusive call do not appear. Calls of active or inactive are those of the source. The call rests on the fitted dose curve; in most records, active means well fitted curve in the direction sought with a large enough effect; inconclusive means small, poorly fitted or top-dose-only effect, or another doubt; inactive means no such curve, though single readings can be large; an effect the other way counts as inactive or inconclusive.

Experiments:
[1] = target: Metallo-beta-lactamase type 2 (Klebsiella pneumoniae) (UniProt C7C422); test: qHTS to identify inhibitors of the New Delhi Metallo-beta-lactamase (NDM): assay validation screen against the NCATS LOPAC Collection (AID 1794843); further: series mostly up to about 38 µM
Chain of Metallo-beta-lactamase type 2 (Klebsiella pneumoniae) (C7C422 whole entry, looked up): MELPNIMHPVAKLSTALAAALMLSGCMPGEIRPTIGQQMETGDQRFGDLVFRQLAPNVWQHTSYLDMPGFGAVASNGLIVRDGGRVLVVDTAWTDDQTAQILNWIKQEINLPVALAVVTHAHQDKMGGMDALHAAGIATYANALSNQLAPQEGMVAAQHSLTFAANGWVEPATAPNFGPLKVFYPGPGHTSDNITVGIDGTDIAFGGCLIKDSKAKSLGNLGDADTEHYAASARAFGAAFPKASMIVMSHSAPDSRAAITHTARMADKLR
In short: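 Absorbance at 485 nm from nitrocefin turnover (50 uM solution added), read at plateau, gives the read-out. Compounds in DMSO were incubated first with 2 nM final NDM-1 in pH 7.0 HEPES buffer containing 1 uM ZnSO4 and 0.01% Tween20.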

[2] = target: Glutathione peroxidase 1 (Homo sapiens) (UniProt P07203); test: Primary qHTS Assay for Inhibitors of Recombinant Selenoprotein Glutathione Peroxidase 1 (GPX1) (AID 1845191); further: nearly all actives have a fitted effect of over 65% in size
Chain of Glutathione peroxidase 1 (Homo sapiens) (P07203 whole entry, looked up): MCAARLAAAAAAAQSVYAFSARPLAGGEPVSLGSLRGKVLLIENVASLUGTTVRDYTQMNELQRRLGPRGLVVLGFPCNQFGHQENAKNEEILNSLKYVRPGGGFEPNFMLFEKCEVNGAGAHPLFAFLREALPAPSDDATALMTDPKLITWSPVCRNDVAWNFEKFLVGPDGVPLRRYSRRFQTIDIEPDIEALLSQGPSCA
In short: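 GPX1 10 nM, GR 100 nM, GSH 1 mM, NADPH 0.5 mM, CHP 0.5 mM (final). 30-min cpd preincubation, RT. Ex340/Em450 read t=0, t=15 min.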

[3] = target: Phospholipid hydroperoxide glutathione peroxidase GPX4 (Homo sapiens) (UniProt P36969); test: Primary qHTS Assay for Inhibitors of Recombinant Selenoprotein Glutathione Peroxidase 4 (GPX4) (AID 1845192); further: nearly all actives have a fitted effect of over 65% in size
Chain of Phospholipid hydroperoxide glutathione peroxidase GPX4 (Homo sapiens) (P36969 whole entry, looked up): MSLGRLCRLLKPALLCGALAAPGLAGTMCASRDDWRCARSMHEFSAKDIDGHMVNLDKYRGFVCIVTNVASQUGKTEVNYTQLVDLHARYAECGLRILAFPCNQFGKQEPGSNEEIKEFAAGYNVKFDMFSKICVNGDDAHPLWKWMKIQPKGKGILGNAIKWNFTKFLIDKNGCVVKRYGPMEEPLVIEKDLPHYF
In short: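 qHTS, GR-coupled: GPX4 200 nM + cpd 30 min RT → GSH 1 mM, NADPH 0.5 mM, GR 100 nM → CHP 0.5 mM start; fluor 340/450 at t0 and t15 min; no-enzyme wells as control.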

Measured: Potency

CNCCNS(=O)(=O)c1cccc2cnccc12
inactive: all assays above

NC(Cc1cccc(-c2ccccc2CP(=O)(O)O)c1)C(=O)O (stereo not given)
inactive: all assays above

c1ccc(C(NCc2cccnc2)(c2ccccc2)c2ccccc2)cc1
inactive: all assays above

NC(N)=[N+]1CCc2ccccc2C1
inactive: all assays above

Nc1ccc(-c2ccc3ccccc3n2)cc1
inactive: all assays above

CC(N)(Cc1ccc(O)cc1)C(=O)O (stereo not given)
inactive: all assays above

COc1cc(CC(=O)O)ccc1O
inactive: all assays above

O=C(O)Cc1ccc(O)c(O)c1
inactive: all assays above

Cc1cccc(C(=O)NCN2CCN(c3ccccc3C#N)CC2)c1
inactive: all assays above

O=c1[nH]c2ccccc2c2ccccc12
inactive: all assays above

CCOC(=O)C12CC1/C(=N/O)c1ccccc1O2 (stereo not given)
inactive: all assays above

N#C/C(=C\c1ccc(O)c(O)c1)C(=O)NCCCNC(=O)/C(C#N)=C/c1ccc(O)c(O)c1
inactive: all assays above

C[C@](Cc1ccc(O)c(O)c1)(NN)C(=O)O
inactive: all assays above

CC(=O)NCCc1c[nH]c2ccc(O)cc12
inactive: all assays above

Cc1cc2c(cc1Cl)N(C(=O)Nc1ccnc3ccccc13)CC2
inactive: all assays above

CC(=O)N[C@@H](Cc1c[nH]c2ccccc12)C(=O)OCc1cc(C(F)(F)F)cc(C(F)(F)F)c1
inactive: all assays above

O=c1cc(O)cc(/C=C/c2ccc(O)c(O)c2)o1
inactive: all assays above

C[N+](C)(C)CC=O
inactive: all assays above

CC(C)NCC(O)COc1ccc(CC(N)=O)cc1 (stereo not given)
inactive: all assays above

N[C@H](C(=O)O)[C@H]1C[C@@H]1C(=O)O
inactive: all assays above
